# Out of some 31,000 sequences screened, about 1,400 (4.5%) were called active. The full list was thinned out, with actives kept by preference. Unmarked numbers belong to inactive results.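 The calls were made as follows: active = median seed-adjusted z-score above 1 or below -1; inactive = the rest.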
# Test: Novel Modifiers of Survival Motor Neuron (SMN) Protein: Gene Identification via Genome-wide siRNA Screen;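 also: luminescence tracks full-length SMN protein made from the SMN2 reporter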
# Settings: HEK293T SMN2-luciferase reporter, siRNA knockdown, 72 h; actives lie on both sides
# In short: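 Luciferase signal, proportional to full-length SMN made from an SMN2 cDNA reporter in stable HEK293T cells, was read 72 h after siRNA reverse transfection. Values were expressed as MAD scores after non-targeting-control normalization and log10 conversion; seed analysis flagged off-targets.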
row,Sequence,median seed-adjusted z-score
1,GCAUUGGAACGAUUCUAAATT against CTPS2,1.08 (active)
2,GCUAAAUGGAGGAGACUAATT against HHEX,-0.428
3,CCUUAGGAAUGAAAUCGCUTT against SIPA1L1,0.0925
4,CUAUGCCCGUGGUCACUAUTT against TUBA4A,-0.594
5,GAAGCUUACAGAUUCGAUATT against CNTNAP2,-0.196
6,CCAAAAUUGAAGUAAUAGATT against GTF2E2,-1.32 (active)
7,CGUGCACUAUAUUGCAGUUTT against PRMT2,0.0895
8,GCAUUGGUGUAUGGAAUUATT against SLC6A15,0.0939
9,GGUCCGAUGUUACGUCUAATT against TIGD4,-0.553
10,CGUCUAUGCCUAUAAAAUATT against ADORA3,0
11,GAUAGUGACAGGUUAAUGATT against TIGD6,-0.443
12,GGUUAUCAAUGACGAGCAATT against EP400,1.83 (active)
13,GGAUCCCUAUGUUCGGAAATT against AP2B1,-0.214
14,CAAGAAUCUUAAGAUAGAATT against CD4,-0.566
15,CACCCUAAUGGAUACAGCUTT against NTSR2,-0.125
16,GAAUGGGUCUUGUAAAUCATT against PPAT,-1.51 (active)
17,CCGUGGACCAGUACUUUUATT against MAN2B1,-0.246
18,GCAUCAUCUCAGCACCAGATT against SLC5A12,0.279
19,GCACCUCACCCAUCAAUGATT against RERE,0.129
20,GGGUUUAACUUUCAGAGAUTT against VN2R1P,-0.25
21,CGAAAACAGGAGAUCAUUATT against CAMK2G,-0.107
22,CACCAGAUCUACCAGUUCATT against ADM,0.65
23,CCAUUUUAGCUCUAGAAGATT against GSTA4,-0.848
24,CCCUCACUAUCACGGUUAATT against ATP6V1B2,0.24
25,CGAGAGUAAUUUGAAGAAUTT against SIGMAR1,-1.4 (active)
26,GAGCAGCUCUUAAGCAACATT against SAPS1,1.16 (active)
27,GAACAUUUCCAAGUCUGUATT against YSK4,-0.181
28,AGUUAGAGGUAGCAUUAUATT against FZD5,-0.129

row,Sequence,median seed-adjusted z-score
1,CUACGAUUCUGGUGGAAUATT against TRRAP,-1.25 (active)
2,CAGUGAGGCUGUUCUCGAATT against LIMCH1,0.125
3,GCUAUAAGCCGAUAGUAGATT against 11-Sep,-0.245
4,GGCCUAUAAUGAAUACCCUTT against GLRA1,0
5,GGGUAUCACCUCACGCUUATT against ABCA12,0.0759
6,GCAAAACAGCGGCAGAACATT against ATP8B2,-0.268
7,GCAGGUCAAAUUUCCAUAATT against ZNF175,-0.0194
8,AGAUGAAUCUGGAAUCGGUTT against LCN1,0.0607
9,GUUGUUCCUUUGUAUCCAATT against DHX32,-0.12
10,GCAUUGAUCCUCAGAGUAATT against PTPRU,0
11,CCGUGCUGACCUCCAAAUATT against HBA1,-1.03 (active)
12,CAAUCCAACUAGUAGUUCATT against SP4,-0.088
13,GUGUCAGAGUUUAUAUCAATT against PDE4D,0
14,GCAUCACCCAAGUAGUUAUTT against SFXN2,0.365
15,GCUUUGAAACUACAGAUGATT against HNRNPA3,0.915
16,CCUUGCCUCUAUGAGAUCATT against CHCHD2,0.0884
17,GCGAGGCUGUUAACCCUUATT against PRKCQ,0.692
18,GCUGAAUAUCUACACGGAATT against SLCO4A1,-0.0802
19,GCACUUAUAUGACAGCGAATT against SIM1,-0.0177
20,CAGAUACUUUAGGACUCAATT against UGT2B4,0.0707
21,GGUUGGUGAUGUCAAGUAUTT against CDKL2,-0.293
22,GAACUCCAGAGAUCAAUAATT against IL7R,0
23,GAUACGUUCUGCAAUGUUATT against EPYC,0.00264
24,GCAGAAAUGACACCAAUAATT against NMB,0.746
25,GCAAUGCCCUUUUCACCGATT against SERPINA5,-1.01 (active)
26,ACAAGAUGACCAACACUAATT against ARHGAP1,-1.14 (active)
27,GCUUCUACCCGGACGAAGATT against MYCN,0.00242

# — PubChem BioAssay AID1347426 (Functional Genomics Laboratory (NCATS/FGL), 2020)
